This is an account of results in PubChem BioAssay (NCI).

Compounds without any hit were thinned out: in the full panel of roughly 83,000, 20% have a hit.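 96-well plates, one dose, 48 hours. Percent growth reported; active if below 10.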 Values without a mark were called inactive.

The assay deals with HL-60(TB) leukemia. Put plainly: NCI-60 one-dose screen, 48 h (100 = growth as untreated, 0 = no growth, -100 = all killed). The conditions noted are these: 10 µM unless noted.
In the case of `CC(=O)c1ccc(-n2cc(CN3CCN(c4cc5c(cc4F)c(=O)c(C(=O)O)cn5C4CC4)CC3)nn2)cc1`, the growth was 99%. With `COc1cccc(Nc2ccnc3[nH]c4ccc([N+](=O)[O-])cc4c23)c1`, the growth was 35.4%. With `O=C(Cn1cc(CN2CCN(c3ccnc4cc(Cl)ccc34)CC2)nn1)Nc1cccc([N+](=O)[O-])c1` the figure was 102%.
